{"source": "PubChem BioAssay AID1159580", "about": "(chemical genetic matrix, 2015)", "assay": "chemical genetic growth profiling, strain panel (AID 1159580);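 further: tested at 20 µM; growth read once vehicle control cultures reached saturation at 30 °C; 1 = growth at the plate median or of vehicle wells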", "details": "S. cerevisiae deletion strains, growth OD", "note": "Several values for one entry are separate records, joined by “and”; a condition that tells them apart may be missing. Identical values can stand only once. In all, about 5,500 compounds went through this assay and about 2,000 (36%) were called active. Not shown: some 18% with an inconclusive outcome. No stated cut-off is given here; in the data, active means normalized growth mostly below about 0.91 (no sharp cut-off); inconclusive means no clear call, values can overlap the other calls; inactive means mostly above about 0.92. The list shows a part of the results.", "data": [{"smiles": "Cc1cccc(CN2CCN(C(c3ccccc3)c3ccc(Cl)cc3)CC2)c1", "note": "(stereo not drawn)", "values": [{"measurement": "normalized growth", "setting": "locus YAL021C, strain ccr4, stronger effect = lower value", "value": "0.543 (active)"}, {"measurement": "normalized growth", "setting": "locus YAL026C, strain drs2, stronger effect = lower value", "value": "0.59 (active)"}, {"measurement": "normalized growth", "setting": "locus YAL030W, strain snc1, stronger effect = lower value", "value": "0.861 (active)"}, {"measurement": "normalized growth", "setting": "locus YBL061C, strain skt5, stronger effect = lower value", "value": "0.771 (active)"}, {"measurement": "normalized growth", "setting": "locus YBR009C, strain hhf1, stronger effect = lower value", "value": "0.58 (active)"}, {"measurement": "normalized growth", "setting": "locus YBR021W, strain FUR4, stronger effect = lower value", "value": "0.645 (active)"}, {"measurement": "normalized growth", "setting": "locus YBR023C, strain chs3, stronger effect = lower value", "value": "0.701 (active)"}, {"measurement": "normalized growth", "setting": "locus YBR171W, strain sec66, stronger effect = lower value", "value": "0.879 (active)"}, {"measurement": "normalized growth", "setting": "locus YBR229C, strain ROT2, stronger effect = lower value", "value": "0.979 (inactive)"}, {"measurement": "normalized growth", "setting": "locus YBR231C, strain swc5, stronger effect = lower value", "value": "0.636 (active)"}, {"measurement": "normalized growth", "setting": "locus YBR279W, strain paf1, stronger effect = lower value", "value": "0.777 (active)"}, {"measurement": "normalized growth", "setting": "locus YCL011C, strain gbp2, stronger effect = lower value", "value": "0.633 (active)"}, {"measurement": "normalized growth", "setting": "locus YCL016C, strain dcc1, stronger effect = lower value", "value": "0.723 (active)"}, {"measurement": "normalized growth", "setting": "locus YCL029C, strain bik1, stronger effect = lower value", "value": "0.961 (inactive)"}, {"measurement": "normalized growth", "setting": "locus YCL061C, strain MRC1, stronger effect = lower value", "value": "0.902 (active)"}, {"measurement": "normalized growth", "setting": "locus YCL069W, strain vba3, stronger effect = lower value", "value": "0.848 (active)"}, {"measurement": "normalized growth", "setting": "locus YCR088W, strain abp1, stronger effect = lower value", "value": "0.951 (inactive)"}, {"measurement": "normalized growth", "setting": "locus YDL005C, strain med2, stronger effect = lower value", "value": "0.999 (inactive)"}, {"measurement": "normalized growth", "setting": "locus YDL035C, strain GPR1, stronger effect = lower value", "value": "0.815 (active)"}, {"measurement": "normalized growth", "setting": "locus YDL040C, strain nat1, stronger effect = lower value", "value": "0.922 (active)"}, {"measurement": "normalized growth", "setting": "locus YDL074C, strain BRE1, stronger effect = lower value", "value": "0.498 (active)"}, {"measurement": "normalized growth", "setting": "locus YDL101C, strain DUN1, stronger effect = lower value", "value": "0.887 (active)"}, {"measurement": "normalized growth", "setting": "locus YDL134C, strain PPH21, stronger effect = lower value", "value": "0.806 (active)"}, {"measurement": "normalized growth", "setting": "locus YDL185W, strain tfp1, stronger effect = lower value", "value": "0.99 (inactive)"}, {"measurement": "normalized growth", "setting": "locus YDL192W, strain arf1, stronger effect = lower value", "value": "0.772 (active)"}, {"measurement": "normalized growth", "setting": "locus YDR001C, strain nth1, stronger effect = lower value", "value": "0.978 (inactive)"}, {"measurement": "normalized growth", "setting": "locus YDR069C, strain doa4, stronger effect = lower value", "value": "0.787 (active)"}, {"measurement": "normalized growth", "setting": "locus YDR101C, strain arx1, stronger effect = lower value", "value": "0.935 (inactive)"}, {"measurement": "normalized growth", "setting": "locus YDR137W, strain rgp1, stronger effect = lower value", "value": "1.05 (inactive)"}, {"measurement": "normalized growth", "setting": "locus YDR159W, strain sac3, stronger effect = lower value", "value": "0.925 (inactive)"}, {"measurement": "normalized growth", "setting": "locus YDR162C, strain NBP2, stronger effect = lower value", "value": "0.737 (active)"}, {"measurement": "normalized growth", "setting": "locus YDR195W, strain ref2", "value": "1.52 [resistant] (active)"}, {"measurement": "normalized growth", "setting": "locus YDR297W, strain sur2, stronger effect = lower value", "value": "0.885 (active)"}, {"measurement": "normalized growth", "setting": "locus YDR318W, strain mcm21, stronger effect = lower value", "value": "0.828 (active)"}, {"measurement": "normalized growth", "setting": "locus YDR334W, strain swr1, stronger effect = lower value", "value": "0.903 (inactive)"}, {"measurement": "normalized growth", "setting": "locus YDR335W, strain msn5, stronger effect = lower value", "value": "0.976 (inactive)"}, {"measurement": "normalized growth", "setting": "locus YDR388W, stronger effect = lower value", "value": "0.648 (active)"}, {"measurement": "normalized growth", "setting": "locus YDR392W, strain spt3, stronger effect = lower value", "value": "0.875 (inactive)"}, {"measurement": "normalized growth", "setting": "locus YDR502C, strain sam2, stronger effect = lower value", "value": "0.85 (active)"}, {"measurement": "normalized growth", "setting": "locus YEL003W, strain gim4, stronger effect = lower value", "value": "0.793 (active)"}, {"measurement": "normalized growth", "setting": "locus YEL037C, strain rad23, stronger effect = lower value", "value": "0.856 (active)"}, {"measurement": "normalized growth", "setting": "locus YEL061C, strain CIN8 (second series), stronger effect = lower value", "value": "0.978 (inactive)"}, {"measurement": "normalized growth", "setting": "locus YEL061C, strain CIN8, stronger effect = lower value", "value": "0.968 (inactive)"}, {"measurement": "normalized growth", "setting": "locus YER015W, strain faa2, stronger effect = lower value", "value": "0.561 (active)"}, {"measurement": "normalized growth", "setting": "locus YER016W, strain bim1, stronger effect = lower value", "value": "0.906 (active)"}, {"measurement": "normalized growth", "setting": "locus YER110C, stronger effect = lower value", "value": "0.99 (inactive)"}, {"measurement": "normalized growth", "setting": "locus YER111C, strain swi4, stronger effect = lower value", "value": "0.96 (inactive)"}, {"measurement": "normalized growth", "setting": "locus YER155C, strain BEM2 (second series), stronger effect = lower value", "value": "0.759 (active)"}, {"measurement": "normalized growth", "setting": "locus YER155C, strain BEM2, stronger effect = lower value", "value": "0.862 (active)"}, {"measurement": "normalized growth", "setting": "locus YER167W, strain BCK2, stronger effect = lower value", "value": "0.971 (inactive)"}, {"measurement": "normalized growth", "setting": "locus YFR010W, strain ubp6, stronger effect = lower value", "value": "0.699 (active)"}, {"measurement": "normalized growth", "setting": "locus YGL078C, strain dbp3, stronger effect = lower value", "value": "0.987 (inactive)"}, {"measurement": "normalized growth", "setting": "locus YGL086W, strain mad1, stronger effect = lower value", "value": "0.832 (active)"}, {"measurement": "normalized growth", "setting": "locus YGL167C, strain pmr1, stronger effect = lower value", "value": "0.983 (inactive)"}, {"measurement": "normalized growth", "setting": "locus YGL173C, strain kem1, stronger effect = lower value", "value": "0.94 (inactive)"}, {"measurement": "normalized growth", "setting": "locus YGL227W, strain vid30, stronger effect = lower value", "value": "0.963 (inactive)"}, {"measurement": "normalized growth", "setting": "locus YGL240W, strain doc1, stronger effect = lower value", "value": "0.951 (inactive)"}, {"measurement": "normalized growth", "setting": "locus YGL248W, strain PDE1, stronger effect = lower value", "value": "0.769 (active)"}, {"measurement": "normalized growth", "setting": "locus YGL253W, strain hxk2, stronger effect = lower value", "value": "0.77 (active)"}, {"measurement": "normalized growth", "setting": "locus YGR135W, strain pre9, stronger effect = lower value", "value": "0.758 (active)"}, {"measurement": "normalized growth", "setting": "locus YGR252W, strain gcn5, stronger effect = lower value", "value": "0.471 (active)"}, {"measurement": "normalized growth", "setting": "locus YHR013C, strain ard1, stronger effect = lower value", "value": "0.54 (active)"}, {"measurement": "normalized growth", "setting": "locus YHR027C, strain rpn1, stronger effect = lower value", "value": "0.68 (active)"}, {"measurement": "normalized growth", "setting": "locus YHR030C, strain SLT2, stronger effect = lower value", "value": "0.393 (active) and 0.952 (inactive)"}, {"measurement": "normalized growth", "setting": "locus YHR079C, strain IRE1 (second series), stronger effect = lower value", "value": "0.942 (inactive)"}, {"measurement": "normalized growth", "setting": "locus YHR079C, strain IRE1, stronger effect = lower value", "value": "0.934 (inactive)"}, {"measurement": "normalized growth", "setting": "locus YHR094C, strain hxt1, stronger effect = lower value", "value": "0.986 (inactive)"}, {"measurement": "normalized growth", "setting": "locus YHR129C, strain ARP1, stronger effect = lower value", "value": "0.842 (active)"}, {"measurement": "normalized growth", "setting": "locus YHR142W, strain chs7, stronger effect = lower value", "value": "0.734 (active)"}, {"measurement": "normalized growth", "setting": "locus YHR200W, strain rpn10, stronger effect = lower value", "value": "0.904 (active)"}, {"measurement": "normalized growth", "setting": "locus YIL066C, strain RNR3, stronger effect = lower value", "value": "0.821 (active)"}, {"measurement": "normalized growth", "setting": "locus YIL073C, strain SPO22, stronger effect = lower value", "value": "0.951 (inactive)"}, {"measurement": "normalized growth", "setting": "locus YIL125W, strain kgd1, stronger effect = lower value", "value": "0.993 (inactive)"}, {"measurement": "normalized growth", "setting": "locus YIR030C, strain dcg1, stronger effect = lower value", "value": "0.979 (inactive)"}, {"measurement": "normalized growth", "setting": "locus YJL092W, strain hpr5, stronger effect = lower value", "value": "0.817 (active)"}, {"measurement": "normalized growth", "setting": "locus YJL095W, strain BCK1 (second series), stronger effect = lower value", "value": "0.332 (active)"}, {"measurement": "normalized growth", "setting": "locus YJL095W, strain BCK1, stronger effect = lower value", "value": "0.203 (active) and 0.96 (inactive)"}, {"measurement": "normalized growth", "setting": "locus YJL115W, strain asf1, stronger effect = lower value", "value": "0.927 (inactive)"}, {"measurement": "normalized growth", "setting": "locus YJL129C, strain trk1, stronger effect = lower value", "value": "0.61 (active)"}, {"measurement": "normalized growth", "setting": "locus YJL134W, strain LCB3, stronger effect = lower value", "value": "0.989 (inactive)"}, {"measurement": "normalized growth", "setting": "locus YJL154C, strain vps35, stronger effect = lower value", "value": "0.995 (inactive)"}, {"measurement": "normalized growth", "setting": "locus YJL164C, strain tpk1, stronger effect = lower value", "value": "0.622 (active)"}, {"measurement": "normalized growth", "setting": "locus YJL166W, strain qcr8, stronger effect = lower value", "value": "0.735 (active)"}, {"measurement": "normalized growth", "setting": "locus YJL168C, strain set2, stronger effect = lower value", "value": "0.987 (inactive)"}, {"measurement": "normalized growth", "setting": "locus YJL187C, strain SWE1 (second series), stronger effect = lower value", "value": "0.731 (active)"}, {"measurement": "normalized growth", "setting": "locus YJL187C, strain SWE1, stronger effect = lower value", "value": "0.878 (active)"}, {"measurement": "normalized growth", "setting": "locus YJR043C, strain POL32, stronger effect = lower value", "value": "0.903 (inactive)"}, {"measurement": "normalized growth", "setting": "locus YJR066W, strain TOR1, stronger effect = lower value", "value": "0.926 (inactive)"}]}]}
